# Records with an inconclusive call do not appear. Entries that show only a call come without a potency. Values without a mark were called inactive. The source made the active and inactive calls. Calls come from the whole dose curve; as a rule, active = well fitted cell-killing curve with a large enough effect in the repeat runs; inconclusive = weak or mixed curves; inactive = flat fitted curve, though single readings scatter.
# Assay: qHTS RealTime-Glo MT Cell Viability Assay in HepG2 cells - 24 hour (AID 1224867); note: nearly all actives have a fitted effect of over 50% in size
# Conditions: RealTime-Glo luminescence; series mostly up to 76.8 µM; activity change, negative = cytotoxicity: at the top concentration
# Excerpt: U.S. Tox21 Program National Center for Advancing Translational Sciences [NCATS] NIH Chemical Genomics Center [NCGC] U.S. Environmental Protection Agency [EPA] National Institutes of Environmental Health Sciences [NIEHS] National Toxicology Program [NTP] U.S. Food and Drug Administration [FDA] Tox21 Assay Overview: Measure of cell viability is critical in the cell-base assay. Analysis of cell viability is necessary for the characterization of cell responses to cytotoxic drugs and environmental stress. A RealTime-Glo MT Cell Viability Assay to monitor cell viability in real time of continues cell culture during 40 hours of compound treatment was used to screen Tox21 10K library compounds in HepG2 cells. The RealTime-Glo MT Cell Viability Assay is a nonlytic, homogeneous, bioluminescent method to measure cell viability in real time using a simple, plate-based method. The assay involves adding NanoLuc luciferase and a cell-permeant prosubstrate to cells in culture. Viable cells reduce the proprietary prosubstrate to generate a substrate for NanoLuc luciferase. This substrate diffuses from cells into the surrounding culture medium, where it is rapidly used by the NanoLuc Enzyme to produce a luminescent signal. The signal correlates with the number of viable cells, making the assay well suited for cytotoxicity studies.
# Tox21 Assay Protocol Summary: The mixture of HepG2 cell suspension and reagents were dispensed at 600cells/6 ul/well in 1536-well tissue culture treated black solid bottom plates using a Multidrop dispenser. After the assay plates were incubated at a 37 C/5% CO2 incubator for 5 hours, 23 nL of compounds dissolved in DMSO, positive and negative controls was transferred to the assay plate by a pintool work station. The plates were incubated at 37 C for 40 hours. The luminescence intensity were measured at 0h, 8h, 16h, 24h, 32h and 40h time points using ViewLux plate reader during compound treatment.
Structure (SMILES),Potency,"activity change, negative = cytotoxicity [%]"
CC1(C)CC(N=C=O)CC(C)(CN=C=O)C1 (stereo not given),inactive,–
C=C1CC[C@H](O)CC1=C/C=C1\CCC[C@]2(C)[C@@H]([C@H](C)/C=C/[C@H](C)C(C)C)CC[C@@H]12,inactive,–
O=C1N=C(O)CN1/N=C/c1ccc(-c2ccc([N+](=O)[O-])cc2)o1,inactive,–
C=CC(=O)OCCCCCCCC(C)C,inactive,–
OCC1CCCO1 (stereo not given),inactive,–
CC(=O)Nc1ccc(C(=O)O)cc1,inactive,–
OCC#CCO,inactive,–
O=S(=O)(O)c1cc(S(=O)(=O)O)c2c(N=Nc3ccccc3)c(O)ccc2c1,–,-17.2
NCCc1ccc(O)c(O)c1,inactive,–
CCCCCC/C=C/CCCCCCCC(=O)O,inactive,–
CC(C)(CO)COC(=O)C(C)(C)CO,inactive,–
CC(=O)CCc1ccccc1,inactive,–
NC(=O)NNc1ccccc1,inactive,–
O=S(=O)(O)CCS,inactive,–
C/C=C(C)/C=C/C=C(C)C,inactive,–
CCCCCCCCCC(=O)O,inactive,–
NC(=O)/N=N/C(N)=O,inactive,–
CN(CCOc1ccc(CC2SC(=O)NC2=O)cc1)c1ccccn1 (stereo not given),inactive,–
CC1=C(CC(=O)O)c2cc(F)ccc2/C1=C\c1ccc(S(C)=O)cc1 (stereo not given),inactive,–
O=C(Oc1ccccc1)c1ccc(O)cc1,inactive,–

Structure (SMILES),Potency,"activity change, negative = cytotoxicity [%]"
CCCCC(CC)COC(C)=O (stereo not given),inactive,–
CC(C)(N=C=O)c1cccc(C(C)(C)N=C=O)c1,inactive,–
Nc1c(S(=O)(=O)O)cc(Br)c2c1C(=O)c1ccccc1C2=O,inactive,–
Oc1c(Cl)cc(Cl)c(Cl)c1Cl,inactive,–
CC1(C)O[C@@H]2C[C@H]3[C@@H]4C[C@H](F)C5=CC(=O)CC[C@]5(C)[C@H]4[C@@H](O)C[C@]3(C)[C@]2(C(=O)CO)O1,inactive,–
NS(=O)(=O)c1cc2c(cc1Cl)NC=NS2(=O)=O,inactive,–
C=C(C)C(=O)OCCCCCCCCCCCC,inactive,–
CCCCOCCOCCOC(=O)CCCCC(=O)OCCOCCOCCCC,inactive,–
O=[N+]([O-])c1cc(N(CCO)CCO)ccc1NCCO,inactive,–
CCCCCCCCC,inactive,–
CCc1ccccc1O,inactive,–
C=C1C2CCC(C2)C1(C)C (stereo not given),inactive,–
OC[C@@H](O)[C@H](O)[C@H](O)[C@@H](O)CO,inactive,–
CN(C)c1cccc(O)c1,inactive,–
CCC(=O)O,inactive,–
COC(=O)Nc1nc2ccc(Sc3ccccc3)cc2[nH]1,inactive,–
CCc1ccc(O)cc1,inactive,–
c1ccc2[nH]cnc2c1,inactive,–
CCCCNC(N)=O,inactive,–
c1ccc2ccccc2c1,inactive,–
